PubChem BioAssay AID1159580 (chemical genetic matrix, 2015)
Where “and” joins values, the source holds several entries; their conditions need not be identical. Identical values can stand only once. Among all 5,500 compounds or so, about 2,000 (36%) were called active. Inconclusive results (about 18%) are left out. No stated cut-off is given here; in the data, active means normalized growth mostly below about 0.91 (no sharp cut-off); inconclusive means no clear call, values can overlap the other calls; inactive means mostly above about 0.92. Some of the results follow.

Assay: chemical genetic growth profiling, strain panel (AID 1159580);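 further: tested at 20 µM; growth read once vehicle control cultures reached saturation at 30 °C; 1 = growth at the plate median or of vehicle wells; lower values mean less growth of the strain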
Details: S. cerevisiae deletion strains, growth OD

Measured: normalized growth

CCn1cc(C(=O)O)c(=O)c2cc3c(cc21)OCO3
inactive: locus YAL013W, strain DEP1, hits give low values 1.01 | locus YAL021C, strain ccr4, hits give low values 0.967 | locus YAL026C, strain drs2, hits give low values 0.982 | locus YAL030W, strain snc1, hits give low values 0.977 | locus YAL040C, strain CLN3, hits give low values 0.97 | locus YBL061C, strain skt5, hits give low values 0.977 | locus YBR009C, strain hhf1, hits give low values 0.977 | locus YBR021W, strain FUR4, hits give low values 1.01 | locus YBR023C, strain chs3, hits give low values 0.957 | locus YBR171W, strain sec66, hits give low values 0.962 | locus YBR229C, strain ROT2, hits give low values 1.01 | locus YBR231C, strain swc5, hits give low values 0.979 | locus YBR279W, strain paf1, hits give low values 0.977 | locus YCL011C, strain gbp2, hits give low values 0.974 | locus YCL016C, strain dcc1, hits give low values 0.988 | locus YCL029C, strain bik1, hits give low values 0.997 | locus YCL061C, strain MRC1 (second series), hits give low values 0.991 | locus YCL061C, strain MRC1, hits give low values 0.971 | locus YCL069W, strain vba3, hits give low values 0.98 | locus YCR088W, strain abp1, hits give low values 0.981 | locus YDL005C, strain med2, hits give low values 0.971 | locus YDL035C, strain GPR1, hits give low values 1.02 | locus YDL040C, strain nat1, hits give low values 0.985 | locus YDL074C, strain BRE1, hits give low values 1.06 | locus YDL101C, strain DUN1, hits give low values 1.02 | locus YDL134C, strain PPH21, hits give low values 1 | locus YDL185W, strain tfp1, hits give low values 0.999 | locus YDL192W, strain arf1, hits give low values 0.99 | locus YDR001C, strain nth1, hits give low values 0.979 | locus YDR069C, strain doa4, hits give low values 0.989 | locus YDR101C, strain arx1, hits give low values 0.993 | locus YDR137W, strain rgp1, hits give low values 0.857 | locus YDR150W, strain NUM1, hits give low values 0.99 | locus YDR159W, strain sac3, hits give low values 0.996 | locus YDR162C, strain NBP2, hits give low values 1.01 | locus YDR195W, strain ref2 0.983 | locus YDR297W, strain sur2, hits give low values 0.98 | locus YDR318W, strain mcm21, hits give low values 1 | locus YDR334W, strain swr1, hits give low values 0.955 | locus YDR335W, strain msn5, hits give low values 0.984 | locus YDR363W, strain ESC2, hits give low values 0.973 | locus YDR388W, hits give low values 0.99 | locus YDR392W, strain spt3, hits give low values 0.914 | locus YDR502C, strain sam2, hits give low values 1.01 | locus YEL003W, strain gim4, hits give low values 1 | locus YEL037C, strain rad23, hits give low values 0.975 | locus YEL061C, strain CIN8 (second series), hits give low values 0.98 | locus YEL061C, strain CIN8, hits give low values 1.01 | locus YER002W, strain NOP16, hits give low values 0.967 | locus YER015W, strain faa2, hits give low values 0.983 | locus YER016W, strain bim1, hits give low values 0.993 | locus YER110C, hits give low values 0.991 | locus YER111C, strain swi4, hits give low values 0.972 | locus YER155C, strain BEM2 (second series), hits give low values 0.979 | locus YER155C, strain BEM2, hits give low values 1.01 | locus YER167W, strain BCK2, hits give low values 1.01 | locus YFR010W, strain ubp6, hits give low values 0.97 | locus YGL078C, strain dbp3, hits give low values 0.99 | locus YGL086W, strain mad1, hits give low values 1.01 | locus YGL167C, strain pmr1, hits give low values 0.976 | locus YGL173C, strain kem1, hits give low values 0.974 | locus YGL227W, strain vid30, hits give low values 0.978 | locus YGL240W, strain doc1, hits give low values 0.988 | locus YGL248W, strain PDE1, hits give low values 1.02 | locus YGL253W, strain hxk2, hits give low values 0.991 | locus YGR135W, strain pre9, hits give low values 0.99 | locus YGR229C, strain SMI1, hits give low values 1.02 | locus YGR252W, strain gcn5, hits give low values 1 | locus YHR013C, strain ard1, hits give low values 0.959 | locus YHR027C, strain rpn1, hits give low values 0.971 | locus YHR030C, strain SLT2, hits give low values 1.01 and 1.07 | locus YHR079C, strain IRE1 (second series), hits give low values 0.992 | locus YHR079C, strain IRE1, hits give low values 1.11 | locus YHR094C, strain hxt1, hits give low values 0.987 | locus YHR129C, strain ARP1, hits give low values 1.01 | locus YHR142W, strain chs7, hits give low values 0.933 | locus YHR200W, strain rpn10, hits give low values 1 | locus YIL066C, strain RNR3, hits give low values 1.02 | locus YIL073C, strain SPO22, hits give low values 0.987 | locus YIL125W, strain kgd1, hits give low values 0.995 | locus YIR030C, strain dcg1, hits give low values 0.999 | locus YJL092W, strain hpr5, hits give low values 0.981 | locus YJL095W, strain BCK1 (second series), hits give low values 0.983 | locus YJL095W, strain BCK1, hits give low values 1.03 and 1.04 | locus YJL115W, strain asf1, hits give low values 0.974 | locus YJL129C, strain trk1, hits give low values 0.974 | locus YJL134W, strain LCB3, hits give low values 1.01 | locus YJL154C, strain vps35, hits give low values 0.969 | locus YJL164C, strain tpk1, hits give low values 0.997 | locus YJL166W, strain qcr8, hits give low values 0.969 | locus YJL168C, strain set2, hits give low values 0.997 | locus YJL187C, strain SWE1 (second series), hits give low values 1.03 | locus YJL187C, strain SWE1, hits give low values 0.975 | locus YJR043C, strain POL32, hits give low values 1.02
